# IL1B secr inh: qHTS for Inhibitors of Inflammasome Signaling: IL-1-beta AlphaLISA Primary Screen. THP-1 LPS/ATP IL-1B secretion, AlphaLISA, 16 h; stronger effect = lower value. activity change, % at 57.5 µM. 4.7% of 360,000 active; in the data active = activity change below about -50%; inconclusive = mostly about -30% to -49%
#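 Secreted IL-1B measured by AlphaLISA bead assay after 16 h compound exposure of THP-1 cells; compounds (final up to 57.5 uM) added 1 h before LPS (250 ng/mL) and ATP (1.25 mM) stimulation; lower signal means less secretion.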
# ASM inhibitor: Inhibitors of Secretory Acid Sphingomyelinase (S-ASM): qHTS | placental ASM, HMU-PC fluorogenic substrate, 60 min | AID 504937, 2011 | Potency, µM (doses to about 57.5 µM), actives largely listed as inhibitors | Sphingomyelin phosphodiesterase (Homo sapiens), P17405 | 0.006% of 340,000 active
# Target sequence (P17405 47-631 limits assumed): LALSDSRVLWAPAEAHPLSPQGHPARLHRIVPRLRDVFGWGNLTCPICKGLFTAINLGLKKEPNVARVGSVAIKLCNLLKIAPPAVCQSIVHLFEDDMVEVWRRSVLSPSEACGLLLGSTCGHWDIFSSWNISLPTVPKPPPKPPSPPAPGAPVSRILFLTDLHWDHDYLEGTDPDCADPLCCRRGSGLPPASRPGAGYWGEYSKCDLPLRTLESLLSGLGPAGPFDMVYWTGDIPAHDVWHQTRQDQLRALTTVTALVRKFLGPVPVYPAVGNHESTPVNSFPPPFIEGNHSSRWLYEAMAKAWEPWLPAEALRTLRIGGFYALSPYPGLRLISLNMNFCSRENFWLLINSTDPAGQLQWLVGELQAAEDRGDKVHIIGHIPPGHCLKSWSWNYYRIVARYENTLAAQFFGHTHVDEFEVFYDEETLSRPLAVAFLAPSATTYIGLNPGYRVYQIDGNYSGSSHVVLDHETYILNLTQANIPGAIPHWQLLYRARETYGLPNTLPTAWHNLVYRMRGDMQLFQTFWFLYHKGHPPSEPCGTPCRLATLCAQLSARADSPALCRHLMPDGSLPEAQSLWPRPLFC
#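 qHTS format. ASM enzyme prepared from human placenta hydrolyses the fluorogenic substrate HMU-PC0 (9 uM final) over 60 min at 37 °C after a 10 min compound preincubation.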
# DT40 TDP1 CPT: qHTS for Inhibitors of human tyrosyl-DNA phosphodiesterase 1 (TDP1): qHTS in cells in presence of CPT; chicken DT40 Tdp1-/-;hTDP1 cells + 20 nM CPT, ATP luminescence, 48 h; Potency, µM (series often up to 46.2 µM), actives largely listed as inhibitors; 12% of 420,000 active; AID 686979, 2013; note: nearly all actives have a fitted effect of over 55% in size
#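 Chicken DT40 Tdp1-/- cells complemented with human TDP1, 400 cells/well, exposed to compounds plus 20 nM camptothecin for at least 48 h at 37 C; viability read as ATP content by CellTiter-Glo luminescence.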
# DT40 TDP1 no CPT: qHTS for Inhibitors of human tyrosyl-DNA phosphodiesterase 1 (TDP1): qHTS in cells in absence of CPT. DT40 Tdp1-/- hTDP1 cells, no CPT, ATP luminescence, 48 h. 15% of 420,000 active. AID 686978, 2013. Potency, µM (highest dose often 46.2 µM), actives largely listed as inhibitors; note: nearly all actives have a fitted effect of over 55% in size
#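 Growth kinetics read by CellTiter-Glo luminescence after ≥48 hr at 37 °C. Cells: DT40 Tdp1-/- stably carrying human TDP1, 400 per well, compound exposure in the absence of CPT (DMSO vehicle).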
# HepG2 tox: qHTS for Inhibitors of TGF-b: Cytotox Counterscreen | HepG2 CAGA-GFP viability, ATP luminescence, 18 h | Potency, µM (highest dose often 46.1 µM), hits mostly cytotoxic | 0.76% of 410,000 active | AID 588856, 2011
#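 CellTiter-Glo luminescence gave cytotoxicity after 18 hours at 37 degrees C. The cells were HepG2 CAGA-GFP in 1% FBS DMEM, stimulated with 500 pg/mL TGF-beta after compound addition. %Activity was normalised to no-cell wells (complete cell-killing) and DMSO (no toxicity), and curves were fitted and classified.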
# TGFb inhibitor: qHTS for Inhibitors of TGF-b. Potency, µM (titrated, usually from 46.1 µM), actives largely listed as inhibitors. 1.2% of 410,000 active. HepG2 CAGA-GFP TGF-b/SMAD3 reporter, GFP fluorescence, 18 h; TGF-beta stimulated, 500 pg/mL final; note: nearly all actives have a fitted effect of over 65% in size
#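 Read-out: total well GFP (ex488/em500-530) summed from mean per-cell fluorescence. Cells: HEPG2 CAGA-GFP, 1% FBS DMEM, 18 h at 37 degrees C with 500 pg/mL final TGF-beta. Unstimulated wells served as the full-inhibition control; stimulated DMSO wells = 0%.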
# Hits are given with their value; n = inactive; u = inconclusive; x = no result given; [ ] = remark or other dose. Sampled rows, rich in hits. Any-hit rate of the full collection: about 19%. Unless noted, calls come from the whole dose curve; as a rule, active = well fitted curve in the direction sought with a large enough effect; inconclusive = small, poorly fitted or top-dose-only effect, or another doubt; inactive = no such curve, though single readings can be large; an effect the other way counts as inactive or inconclusive.
SMILES,IL1B secr inh,ASM inhibitor,DT40 TDP1 CPT,DT40 TDP1 no CPT,HepG2 tox,TGFb inhibitor
Clc1ccc(SCNc2ccccc2Cl)cc1,u,n,9.2µM,u,n,n
COc1ccc(OC)c(S(=O)(=O)Nc2cnc3ccccc3c2)c1,n,n,u,23.1µM,n,n
CC(=O)C1(C)CCC2C3C=C(C)C4=CC(=O)CCC4(C)C3CCC21C (stereo unspecified),-73.2,n,18.4µM,23.1µM,n,n
COc1ccc(N2CCN(c3nc4cc(C)ccc4cc3C=O)CC2)cc1,-64,n,u,u,n,n
COc1ccc(NC(=O)C2CCN(c3cnccn3)CC2)cc1OC,n,n,n,n,n,n
CN(C)c1ccc(/C=C/c2ccnc3ccccc23)cc1Cl,x,x,u,10µM,n,n
COC(=O)c1c(O)cc(C(C)(C)C)n(-c2ccc(F)cc2)c1=O,n,n,n,n,n,n
O=C(CCN1C(=O)/C(=C/c2ccccc2Cl)SC1=S)N1CCOCC1,-112,n,5.2µM,3.7µM,n,u
Cc1ccc(N2CC(NC(=O)c3ccco3)CC2=O)cc1C (stereo unspecified),x,x,n,n,n,n
Cc1ccc(C(=O)CNc2ccc(C)cc2C)cc1,n,n,23µM,16µM,n,n
O=C(NC(Cc1ccccc1)c1nc2ccccc2[nH]1)c1cccc([N+](=O)[O-])c1 (stereo unspecified),n,n,20.6µM,u,n,n
Cn1c(N)c(C(=O)COC(=O)[C@@H]2CCCN2S(=O)(=O)c2ccc(Cl)cc2)c(=O)n(C)c1=O,n,n,n,n,n,n
O=c1cc(-c2ccccc2)[nH]c2ccc(F)cc12,n,n,0.92µM,0.52µM,n,u
O=C(c1ccc2c(c1)OCO2)N(Cc1cc2ccc(F)cc2nc1N1CCC(O)CC1)CC1CCCO1 (stereo unspecified),x,x,n[9.04 µM],u,x,x
CCC(=O)Oc1c(Sc2ccc(Cl)cc2)c(C)nn1-c1ccccc1,x,x,u,0.52µM,n,u
Cc1cccc(NC(=O)c2oc3ccccc3c2NC(=O)Cc2coc3cc(C)cc(C)c23)c1,x,x,u,u,n,u
CC(C)c1ccc(NC(=O)N2CCCC2C(=O)Nc2ccc(-n3cnnn3)cc2)cc1 (stereo unspecified),n,n,n,n,n,n
O=C(C1CCCN(S(=O)(=O)c2cccc3nsnc23)C1)N1CCCCCC1 (stereo unspecified),n,n,n,u,n,n
CN1CCN(C(=O)C(=O)Nc2c3c(nn2-c2cccc(Cl)c2)CSC3)CC1,x,x,n,n,n,n
O=C(c1ccc2c(c1)N(Cc1cccc(Cl)c1)C(=O)c1ccccc1S2(=O)=O)N1CCCC1,x,x,23.1µM,20.6µM,n,n
C=C(C)Cn1c(=O)c2c(nc3n2CCN3c2ccc(CC)cc2)n(C)c1=O,x,x,n,u,n,n
CCN(CC)S(=O)(=O)c1ccc(C(=O)/C=C/c2ccc(-c3ccc([N+](=O)[O-])cc3)o2)cc1,n,n,u,6.5µM,n,n
Cc1ccccc1NC(=O)c1oc(=O)c2ccccc2c1-c1ccccc1,n,n,n,u,n,n
O=C(N/N=C/c1c[nH]c2ccccc12)c1ccc(Cl)cc1,n,n,n,n,n,n
CC(=O)c1cnc(N(C)C)s1,n,n,n,n,n,n
SMILES,IL1B secr inh,ASM inhibitor,DT40 TDP1 CPT,DT40 TDP1 no CPT,HepG2 tox,TGFb inhibitor
CCN(CC)S(=O)(=O)c1ccc2c(c1)CC(C(=O)N1CCCC1)N2C(C)=O (stereo unspecified),n,n,n,n,n,n
CC(NCc1cccs1)c1ccccc1 (stereo unspecified),n,n,n,n,n,n
COC(=O)c1ccccc1S(=O)(=O)N1CCC(C(=O)OCc2ccc([N+](=O)[O-])cc2)CC1,n,n,n,n,n,n
C=CCN(C(=O)c1cccc(N2C(=O)C3CC=CC(C)C3C2=O)c1)c1ccccc1 (stereo unspecified),n,n,u,4.6µM,n,n
CC1CCCN(C(=O)c2ccc(Cl)c(S(=O)(=O)N3CCCCCC3)c2)C1 (stereo unspecified),n,n,u,18µM,n,u
COc1cccc2cc(-c3nc4ccc(C)cc4[nH]3)c(=O)oc12,x,x,n,u,n,n
O=C(NC12CC3CC(CC(C3)C1)C2)c1ccc(-c2cccc(Cl)c2)o1,n,n,u,u,n,n
COc1c(C)cc(C(O)c2ncc(-c3ccccc3C)[nH]2)cc1C (stereo unspecified),n,x,u,u,n,n
O=C(c1ccc(Cn2c(=O)[nH]c3ccccc3c2=O)cc1)N1CCN(c2ccc(F)cc2)CC1,n,n,u,u,n,n
Cc1cc(F)ccc1NC(=O)CN1C(=O)CCc2cc(S(=O)(=O)N3CCOCC3)ccc21,x,x,n,n,n,n
COc1cc(-c2nnc(SCc3cc(=O)oc4cc(C)ccc34)o2)cc(OC)c1OC,n,n,u,29µM,n,n
CC(C)[C@H](NC(=O)N1c2ccccc2NC(=O)[C@@H]1C(C)C)C(=O)N[C@H](Cc1ccccc1)C(=O)O,n,n,n,n,n,n
Oc1c(Br)cc2oc3c(c2c1CNCc1ccccc1)CCCC3,n,n,u,u,n,n
CC1=C(C(=O)OCCNC(=O)c2ccccc2O)C(c2ccccc2[N+](=O)[O-])C(C(=O)OCC2CCCO2)=C(C)N1 (stereo unspecified),-58,n,18µM,18µM,n,u
CCOC(=O)c1cn(CC)c2cc(N3CCN(C)CC3)c(F)cc2c1=O,n,n,n,n,n,n
O=C1C2C3C=CC([C@@H]2C(=O)N1Cc1cccnc1)C31CC1 (stereo partly specified),n,n,n,n,n,n
Cc1nn(C)c(C)c1/C=N/N=C1\CCC2C3CCc4cc(O)ccc4C3CCC12C (stereo unspecified),n,n,u,12µM,n,n
CCCN(Cc1cccs1)C(=O)Nc1ccc(F)c(Cl)c1,x,x,u,u,n,u
O=C(Nc1ccc(Cl)cc1)N(Cc1cccs1)Cc1cccs1,n,n,18µM,u,n,n
O=C(Cn1c2ncccc2c(=O)n1-c1ccccc1)Nc1ccc(Cl)cc1C(F)(F)F,x,x,u,u,n,n
Cc1cc(C)nc(N/N=C/C(Cl)=C/c2ccccc2)n1,-51,n,u,n,n,n
Cc1c(C(=O)NCc2ccc(F)cc2)sc2ncnc(NCC3CCCO3)c12 (stereo unspecified),x,x,n[9.04 µM],n,x,x
COc1cc(C2CC(=O)Nc3cc(C)c(C)cc32)cc(OC)c1OC (stereo unspecified),n,n,16µM,12µM,n,n

# Assay outcomes: PubChem BioAssay, National Center for Advancing Translational Sciences (NCATS)
